Source: PubChem BioAssay (NCI)
This is part of a sample that, as a whole, favours compounds with a hit. Of some 79,000 tested, about 15% had one in any assay. Calls of active or inactive are those of the source. Rule as the data show it: active = growth inhibition above about 70%; inactive = the rest.

Experiments:
[1] = NCI Yeast Anticancer Drug Screen. Data for the rad52 strain (AID 147);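 also: 0% = growth of vehicle-treated control cultures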; conditions: S. cerevisiae rad52 mutant growth inhibition, hits give high values
Method in brief: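 Read-out: growth inhibition versus vehicle-treated controls. Cells were a DNA repair-deficient yeast strain treated with compounds.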

[2] = NCI Yeast Anticancer Drug Screen. Data for the wt1 strain (AID 149);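 also: 0% = growth of vehicle-treated wt1 cultures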; conditions: S. cerevisiae wt1 strain (SPY 50644) growth inhibition, hits give high values
Method in brief: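 Vehicle-normalised growth inhibition; strain wt1; compound exposure.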

[3] = NCI Yeast Anticancer Drug Screen. Data for the mgt1 strain (AID 153); conditions: S. cerevisiae mgt1 mutant growth inhibition, hits give high values
Method in brief: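 mgt1 yeast grown with test compound; read-out is growth inhibition versus vehicle-treated cultures.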

[4] = NCI Yeast Anticancer Drug Screen. Data for the rad50 strain (AID 155);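 also: 0% = growth of vehicle-only cultures of the same strain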; conditions: S. cerevisiae rad50 strain growth inhibition, hits give high values
Method in brief: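 A DNA repair-deficient yeast mutant serves as the test organism; compound-induced growth inhibition is calculated against vehicle-treated cells.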

[5] = NCI Yeast Anticancer Drug Screen. Data for the mec2-1 strain (AID 157); conditions: S. cerevisiae mec2-1 strain, hits give high values
Method in brief: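 Yeast mec2-1 mutant treated with compound. Readout: growth inhibition vs vehicle controls.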

[6] = NCI Yeast Anticancer Drug Screen. Data for the rad14 strain (AID 159);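 also: 0% = growth of vehicle-treated control cultures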; conditions: S. cerevisiae rad14 strain growth inhibition, hits give high values
Method in brief: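 Vehicle-treated cultures served as the baseline for growth inhibition of a DNA repair-mutant yeast strain exposed to each compound.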

[7] = NCI Yeast Anticancer Drug Screen. Data for the sgs1 mgt1 strain (AID 161);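 also: 0% = growth of cultures given vehicle only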; conditions: S. cerevisiae sgs1 mgt1 strain, hits give high values
Method in brief: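 Inhibition of yeast growth, normalised to vehicle-treated controls, is reported for a strain bearing genetic alterations in DNA damage repair.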

[8] = NCI Yeast Anticancer Drug Screen. Data for the cln2 rad14 strain (AID 165);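 also: 0% = growth equal to vehicle treated cultures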; conditions: S. cerevisiae cln2 rad14 strain, hits give high values
Method in brief: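 cln2 rad14 yeast strain; compound exposure; growth inhibition read vs vehicle controls.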

[9] = NCI Yeast Anticancer Drug Screen. Data for the bub3 strain (AID 167); conditions: S. cerevisiae bub3 mutant strain, hits give high values
Method in brief: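 Inhibition values come from growth of compound-treated mutant yeast normalised to vehicle-treated controls.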

[10] = NCI Yeast Anticancer Drug Screen. Data for the wt2 strain (AID 169);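 also: 0% = growth of vehicle-treated yeast cultures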; conditions: S. cerevisiae wt2 strain growth inhibition, hits give high values
Method in brief: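 Read-out: growth inhibition versus vehicle-treated control cultures after compound exposure of the yeast strain.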

[11] = NCI Yeast Anticancer Drug Screen. Data for the mlh1 strain (AID 171);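 also: 0% = growth of vehicle-treated control cultures of the same strain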; conditions: S. cerevisiae mlh1 strain growth inhibition, hits give high values
Method in brief: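 Read-out: growth inhibition versus vehicle controls. Strain: engineered yeast with a defined DNA repair or cell cycle defect, compound-treated.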

[12] = NCI Yeast Anticancer Drug Screen. Data for the sgs1 strain (AID 173);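 also: 0% = growth of vehicle-only control cultures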; conditions: S. cerevisiae sgs1 mutant, hits give high values
Method in brief: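 Read-out: yeast growth inhibition relative to vehicle controls, following compound exposure of a strain with a defined DNA repair/cell cycle alteration.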

[13] = NCI Yeast Anticancer Drug Screen. Data for the mlh1 rad18 strain (AID 175); conditions: S. cerevisiae mlh1 rad18 strain growth inhibition, hits give high values
Method in brief: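 Yeast w/ defined DNA-repair lesions; compound exposure; growth vs vehicle controls → % inhibition.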

[14] = NCI Yeast Anticancer Drug Screen. Data for the rad18 strain (AID 177); conditions: S. cerevisiae rad18 mutant growth inhibition, hits give high values
Method in brief: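 Readout: growth inhibition vs vehicle controls. Cells: genetically altered yeast strain, DNA repair defect.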

[15] = NCI Yeast Anticancer Drug Screen. Data for the CLN2oe strain (AID 163);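 also: 0% = growth of vehicle-only control cultures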; conditions: S. cerevisiae CLN2oe strain, hits give high values
Method in brief: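 Read-out: yeast growth inhibition, expressed relative to vehicle-only controls. The strain bears an engineered cell-cycle alteration.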

[16] = at 5.0 µM (retest, dose inferred, filed as 0.5)
[17] = at 50.0 µM (retest, dose inferred, filed as 5.0)

Measured: growth inhibition

N#CCCC1C(C#N)C2(Cl)CC1(Cl)C(Cl)=C2Cl (stereo unspecified)
active: [1]; at 33.0 µM 81% | [1]; at 100.0 µM 98% | [2]; at 100.0 µM 98% | [3]; at 100.0 µM 98% | [4]; at 33.0 µM 84% | [4]; [17] 89% | [4]; at 50.0 µM 89.9% | [4]; at 100.0 µM 97% | [5]; [17] 82% | [5]; at 50.0 µM 92% | [5]; at 100.0 µM 98% | [6]; at 33.0 µM 77% | [6]; at 100.0 µM 98% | [7]; at 50.0 µM 91.5% | [8]; [17] 75% | [8]; at 50.0 µM 87.8% | [9]; [17] 73% | [9]; at 50.0 µM 89.2% | [9]; at 100.0 µM 96% | [10]; at 100.0 µM 98% | [11]; at 100.0 µM 97% | [12]; at 100.0 µM 99% | [13]; [17] 85% | [13]; at 50.0 µM 86.8% | [14]; at 33.0 µM 83% | [14]; at 100.0 µM 98%
inactive: [1]; at 1.2 µM -15% | [1]; at 3.7 µM -6% | [1]; at 11.0 µM -2% | [2]; at 1.2 µM -1% | [2]; at 3.7 µM 8% | [2]; at 11.0 µM 1% | [2]; at 33.0 µM 61% | [3]; at 1.2 µM -38% | [3]; at 3.7 µM -46% | [3]; at 11.0 µM -38% | [3]; at 33.0 µM 6% | [4]; at 1.2 µM -10% | [4]; at 3.7 µM 7% | [4]; [16] -23% | [4]; at 11.0 µM 1% | [5]; at 1.2 µM -29% | [5]; at 3.7 µM -8% | [5]; [16] -16% | [5]; at 11.0 µM -7% | [5]; at 33.0 µM 45% | [6]; at 1.2 µM -44% | [6]; at 3.7 µM -36% | [6]; at 11.0 µM -20% | [7]; [16] -18% | [7]; [17] 4% | [8]; [16] 17% | [9]; at 1.2 µM -1% | [9]; at 3.7 µM -6% | [9]; [16] -8% | [9]; at 11.0 µM -15% | [9]; at 33.0 µM 58% | [10]; at 1.2 µM 5% | [10]; at 3.7 µM 5% | [10]; at 11.0 µM 0% | [10]; at 33.0 µM 31% | [11]; at 1.2 µM -42% | [11]; at 3.7 µM -37% | [11]; at 11.0 µM -22% | [11]; at 33.0 µM 16% | [12]; at 1.2 µM 22% | [12]; at 3.7 µM 18% | [12]; at 11.0 µM 20% | [12]; at 33.0 µM 64% | [13]; [16] -3% | [14]; at 1.2 µM -4% | [14]; at 3.7 µM -9% | [14]; at 11.0 µM 1%

Cc1cc2nc3ccccc3n2c2ccccc12
inactive: [1]; at 1.2 µM -33% | [1]; at 3.7 µM -33% | [1]; at 11.0 µM -56% | [1]; at 33.0 µM -11% | [1]; at 100.0 µM 41% | [2]; at 1.2 µM -53% | [2]; at 3.7 µM -48% | [2]; at 11.0 µM -39% | [2]; at 33.0 µM -31% | [2]; at 100.0 µM -8% | [3]; at 1.2 µM -25% | [3]; at 3.7 µM 4% | [3]; at 11.0 µM 6% | [3]; at 33.0 µM 37% | [3]; at 100.0 µM 61% | [4]; at 1.2 µM 2% | [4]; at 3.7 µM -7% | [4]; [16] 0% | [4]; at 11.0 µM 5% | [4]; at 33.0 µM 64% | [4]; at 50.0 µM 41% | [5]; at 1.2 µM -45% | [5]; at 3.7 µM -45% | [5]; [16] -11% | [5]; at 11.0 µM -41% | [5]; at 33.0 µM -30% | [5]; [17] 39% | [5]; at 50.0 µM 56.1% | [5]; at 100.0 µM 8% | [6]; at 1.2 µM -21% | [6]; at 3.7 µM -37% | [6]; at 11.0 µM -36% | [6]; at 33.0 µM -23% | [6]; at 100.0 µM 35% | [7]; [16] -10% | [7]; [17] 29% | [7]; at 50.0 µM 66.7% | [15]; at 1.2 µM -32% | [15]; at 3.7 µM -24% | [15]; at 11.0 µM -30% | [15]; at 33.0 µM -7% | [15]; at 100.0 µM 37% | [8]; [16] 2% | [8]; [17] 60% | [8]; at 50.0 µM 52.6% | [9]; at 1.2 µM -15% | [9]; at 3.7 µM -7% | [9]; [16] 5% | [9]; at 11.0 µM -6% | [9]; at 33.0 µM 5% | [9]; [17] 50% | [9]; at 50.0 µM 69% | [9]; at 100.0 µM 44% | [10]; at 1.2 µM -57% | [10]; at 3.7 µM -45% | [10]; at 11.0 µM -51% | [10]; at 33.0 µM -23% | [10]; at 100.0 µM 45% | [11]; at 1.2 µM -33% | [11]; at 3.7 µM -27% | [11]; at 11.0 µM -7% | [11]; at 33.0 µM 53% | [13]; [16] 6% | [13]; at 50.0 µM 65.9% | [14]; at 1.2 µM -24% | [14]; at 3.7 µM -23% | [14]; at 11.0 µM -10% | [14]; at 33.0 µM -8% | [14]; at 100.0 µM 29%
active: [4]; [17] 86% | [4]; at 100.0 µM 91% | [11]; at 100.0 µM 80% | [13]; [17] 78%

OC(CC(O)(C(F)(F)F)C(F)(F)F)c1ccc(C(O)CC(O)(C(F)(F)F)C(F)(F)F)cc1 (stereo unspecified)
active: [1]; at 11.0 µM 95% | [1]; at 33.0 µM 99% | [1]; at 100.0 µM 99% | [2]; at 11.0 µM 94% | [2]; at 33.0 µM 99% | [2]; at 100.0 µM 100% | [4]; at 11.0 µM 92% | [4]; at 33.0 µM 98% | [4]; [17] 100% | [4]; at 50.0 µM 99% | [4]; at 100.0 µM 92% | [5]; at 11.0 µM 94% | [5]; at 33.0 µM 99% | [5]; [17] 100% | [5]; at 50.0 µM 99.5% | [5]; at 100.0 µM 99% | [6]; at 11.0 µM 95% | [6]; at 33.0 µM 99% | [6]; at 100.0 µM 99% | [7]; [17] 100% | [7]; at 50.0 µM 99.5% | [15]; at 11.0 µM 99% | [15]; at 33.0 µM 99% | [15]; at 100.0 µM 100% | [8]; [17] 100% | [8]; at 50.0 µM 99.2% | [9]; at 11.0 µM 95% | [9]; at 33.0 µM 99% | [9]; [17] 100% | [9]; at 50.0 µM 99.5% | [9]; at 100.0 µM 99% | [10]; at 11.0 µM 98% | [10]; at 33.0 µM 99% | [10]; at 100.0 µM 100% | [11]; at 11.0 µM 90% | [11]; at 33.0 µM 99% | [11]; at 100.0 µM 99%
inactive: [1]; at 1.2 µM 47% | [1]; at 3.7 µM 64% | [2]; at 1.2 µM 23% | [2]; at 3.7 µM 32% | [4]; at 1.2 µM 35% | [4]; at 3.7 µM 50% | [4]; [16] 36% | [5]; at 1.2 µM 18% | [5]; at 3.7 µM 38% | [5]; [16] 42% | [6]; at 1.2 µM 26% | [6]; at 3.7 µM 19% | [7]; [16] 26% | [15]; at 1.2 µM 3% | [15]; at 3.7 µM 68% | [8]; [16] 68% | [9]; at 1.2 µM -2% | [9]; at 3.7 µM 37% | [9]; [16] 15% | [10]; at 1.2 µM -1% | [10]; at 3.7 µM 17% | [11]; at 1.2 µM 19% | [11]; at 3.7 µM 11%
